The source of these data is PubChem BioAssay AID720541 (National Center for Advancing Translational Sciences (NCATS), 2013).

Among all 1,300 compounds or so, about 420 (32%) were called active. About 32% were inconclusive and are not listed. Some of the results follow. Unmarked numbers belong to inactive results. The call rests on the fitted dose curve; in most records, active means well fitted inhibition curve with a large enough effect; inconclusive means small, poorly fitted or top-dose-only effect; inactive means no such curve, though single readings can be large or run the other way.
On the % scale 0 is the no-effect control and ±100 the full control effect; potency means the concentration at half of the fitted maximal effect.

The test deals with C-terminal-binding protein 1 (Homo sapiens) (UniProt Q13363). The experiment in a line: qHTS for Inhibitors of the Phosphatase Activity of Eya2: Carboxyl-terminal binding protein (CtBP) Counterscreen for Cherry-picked Compounds. Further: nearly all actives have a fitted effect of over 65% in size. As to conditions: purified protein-protein binding, AlphaScreen, 3 h; series mostly up to 46.1 µM; activity change, negative = inhibition: at the top concentration. In short, it runs like this:
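AlphaScreen using 25 nM GST-E1A with 25 nM CtBP-6xHIS; compounds at 2.5 nM–46 uM final, 2 h at room temperature, then donor/acceptor beads (20 ug/mL) for 1 h in the dark. Signal normalized to E1A peptide inhibitor (maximum inhibition) and DMSO.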
In the case of `COc1cccc(C(=O)C2CCCN(CC3=Cc4cc(OC)ccc4OC3)C2)c1` (configuration not stated), the Potency was 13.5 µM (active).

With `Cc1cccc(-n2c(O)c(C=Nc3ccccc3)c3ccccc3c2=O)n1`, the “activity change, negative = inhibition” value is -17.4%.

For `COc1cccc(-c2nnc(SCC(=O)Nc3cc(C)on3)o2)c1`, the Potency was 12 µM (active).

Turning to `COc1ccc(/C=C2\CCc3ccccc3C2=O)cc1CN1CCOCC1`, the Potency is 13.5 µM (active).

Consider `Cc1ccc(OCC(=O)Nc2cc(NC(=O)COc3ccc(C)c(C)c3)cc(C(=O)O)c2)cc1C`, for which the “activity change, negative = inhibition” value was -20.5%.

In the case of `Cc1ccc(/C=C/C(=O)Nc2ccc(N(C)C)cc2)o1`, the Potency was 15.1 µM (active).

On to `CCOC(=O)C1=C(COC(=O)CCOc2ccccc2)NC(=O)NC1C` (configuration not stated), for which the “activity change, negative = inhibition” value was 4.16%.

For `O=C(CSc1nnc2c(n1)[nH]c1ccccc12)Nc1ccc(S(=O)(=O)Nc2ncccn2)cc1`, the Potency is 5.36 µM (active).

Take `COc1ccc(Nc2nc(N)nc(CSC(=S)N3CCCCC3)n2)cc1`: the “activity change, negative = inhibition” value was -20.2%.

For `O=C(O)c1ccc2nc(-c3ccco3)c(-c3ccco3)nc2c1`, the Potency was 7.57 µM (active).

For the compound `CCc1c(C)nc(Nc2nc(C)c3ccc(OC)cc3n2)[nH]c1=O`, the Potency was 3.38 µM (active).

As for `O=C(/C=C/c1ccco1)Oc1cccc2cccnc12`, the Potency was 4.26 µM (active).

As to `COCCNC(=O)CCC(=O)NNc1nc2ccccc2c2nc(-c3ccccc3)nn12`, the “activity change, negative = inhibition” value was -29.3%.

With `CNc1ccc(C=C2c3ccccc3-c3ccccc32)cc1`, the Potency is 12 µM (active).

As to `O=C(Oc1ccc(C(=S)N2CCCCC2)cc1)c1ccccc1F`, the “activity change, negative = inhibition” value is -20.3%.

`O=C(Cc1cccs1)Nc1ccc2c(c1)C(=O)OC2`: the “activity change, negative = inhibition” value is 3.68%.

With `CCCCn1nc(C(=O)Nc2ccc3c(c2)OCO3)c2ccccc2c1=O`, the Potency is 15.1 µM (active).

For `COc1ccc(C(=O)Nc2ccc3c(c2)CCCN3C(=O)c2cccs2)c(OC)c1`, the Potency is 7.57 µM (active).

For `CN(C)C(C)(C)C#CC(O)(c1ccccc1)c1ccccc1`, the “activity change, negative = inhibition” value was 4.16%.

For `O=C1c2cccc(Sc3ccccc3)c2C(=O)c2c(Sc3ccccc3)cccc21`, the Potency was 3.79 µM (active).

`O=C(/C=C/c1ccccc1)Oc1cccc2cccnc12`: the Potency is 2.39 µM (active).

For `CCc1ccc2[nH]c3nc(SCC(=O)NCC4CCCO4)nnc3c2c1` (configuration not stated), the Potency is 4.78 µM (active).

In the case of `COc1ccc(-c2cn3c(C)c(C(=O)NCc4ccc5c(c4)OCO5)sc3n2)cc1`, the “activity change, negative = inhibition” value was -1.04%.

On to `Cc1ccc(-n2[nH]c(C)c(C=Nc3ccc(S(=O)(=O)Nc4nccs4)cc3)c2=O)cc1C`, for which the Potency was 7.57 µM (active).

In the case of `COc1cc(CNC(=O)Nc2nc(C(N)c3ccccc3)cs2)cc(OC)c1OC` (configuration not stated), the Potency was 13.5 µM (active).

As to `N#CC1=C(N)n2c(s/c(=C\c3cccs3)c2=O)=C(C#N)C1c1cccs1` (configuration not stated), the Potency was 13.5 µM (active).

On to `CCOc1ccc(Br)cc1S(=O)(=O)NC1CC(C)(C)NC(C)(C)C1`, for which the “activity change, negative = inhibition” value was 4.5%.

`Cc1cccc(NC(=O)COC(=O)c2cccc3c2C(=O)c2ccccc2C3=O)c1C`: the “activity change, negative = inhibition” value is -11.7%.

Turning to `COc1ccc(C(CCNCc2ccc(N(C)C)cc2)C(C)C)cc1` (configuration not stated), the Potency was 12 µM (active).

With `Cc1ccc(S(=O)(=O)N2c3ccccc3-c3c(ssc3=S)C2(C)C)cc1`, the Potency was 15.1 µM (active).

With `Cc1sc2nc3ccc(N4CCCCC4)nn3c(=O)c2c1C`, the Potency is 13.5 µM (active).

As for `CC(=O)Nc1ccc(S(=O)(=O)NC2=C(N3CCN(Cc4ccccc4)CC3)C(=O)c3ccccc3C2=O)cc1`, the Potency was 16.9 µM (active).

`COc1ccc(N(CC(=O)Nc2cccc(C(C)=O)c2)S(=O)(=O)c2ccc(NC(C)=O)cc2)cc1`: the “activity change, negative = inhibition” value was -14.5%.

On to `Cn1nc(C(=O)Nc2nc3ccccc3[nH]2)c2ccccc2c1=O`, for which the Potency is 10.7 µM (active).

As for `Cc1ccc(C2CC(c3ccc(Br)cc3)=NN2C(=O)CSC2=NN3CCCC(=O)N=C3S2)cc1` (configuration not stated), the “activity change, negative = inhibition” value is -12.1%.

As to `COc1cc(NC(=O)CSc2ccc(-c3ccccn3)nn2)cc(OC)c1`, the Potency is 1.9 µM (active).

As for `CC(=O)N1CCN(/[N+]([O-])=N/Oc2ccc([N+](=O)[O-])cc2[N+](=O)[O-])CC1`, the “activity change, negative = inhibition” value was 21.8%.

For `COc1ccc(C(=O)Nc2nnc(-c3ccccc3)o2)cc1OC`, the Potency was 19 µM (active).

Take `O=C(NC1CC1)c1ccc2nc(-c3ccco3)c(-c3ccco3)nc2c1`: the Potency is 8.49 µM (active).

Consider `CCOC(=O)c1cnc2c(C#N)cnn2c1N`, for which the Potency was 10.7 µM (active).

On to `CCOc1cc(C(=O)NC(C)CCc2ccccc2)cc(OCC)c1OCC` (configuration not stated), for which the “activity change, negative = inhibition” value is 94%.

With `O=C(CSc1nnc2c(n1)[nH]c1ccccc12)Nc1cccc(S(=O)(=O)N2CCOCC2)c1`, the “activity change, negative = inhibition” value was -21%.

Take `CC1=C(C(=O)OC(C)C)C(c2ccc(N(C)C)cc2)C2=C(CC(C)(C)CC2=O)N1` (configuration not stated): the “activity change, negative = inhibition” value is -23.9%.

Regarding `CC(=O)Nc1ccc2nc(C3CC3)n(Cc3ccc(Cl)cc3)c(=O)c2c1`, the “activity change, negative = inhibition” value was -17.5%.

As to `O=c1[nH]c(=O)n(C2C[C@H](O)[C@@H](CO)O2)cc1C(F)(F)F` (some centres not stated), the “activity change, negative = inhibition” value is -7.49%.

In the case of `C/C(=C1/C=Nc2ccccc21)c1ccc(N(C)C)cc1`, the Potency was 16.9 µM (active).

For the compound `O=C(CSc1ccc2nnc(-c3ccccn3)n2n1)Nc1ccccc1`, the Potency was 10.7 µM (active).
